Assay results: publication PMC10668032, “Altered binding affinity of SIX1-Q177R correlates with enhanced WNT5A and WNT pathway effector expression in Wilms tumor”
The full ranking holds about 33,000 sequences; the median of “e-score” is about -0.05, and the highest 2% start at about 0.38. This excerpt belongs to a sample that is enriched for the highest values.

Each sequence was assayed against T1, SIX1-Q177R homeodomain (human, UniProt Q15475 108-198, Q177R) (assay: universal protein binding microarray; Universal all-10-mer PBM (8x60K, AMADID 030236), 300 nM GST-tagged protein, Alexa Fluor 488 anti-GST; buffer, salt, pH and temperature not stated (as in Berger); high values mean tight binding). Details: protein: ivt; tags: N-terminal GST; dsDNA, one strand shown.
T1 sequence: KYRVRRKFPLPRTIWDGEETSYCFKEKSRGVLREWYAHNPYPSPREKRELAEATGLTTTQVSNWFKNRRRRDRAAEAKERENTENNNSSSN
Outline: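 Binding was expressed as 8-mer E-scores calculated with the Universal PBM Analysis Suite. The GST-tagged homeodomains, made by in vitro transcription/translation, were applied in duplicate at 300 nM final concentration to universal 'all 10-mer' protein binding microarrays (8×60K format).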

Sequence	binding signal
GCACCTCA	0.162 ± 0.0144 E-score
CCTACTCC	0.179 ± 0.0115 E-score
GCCCACCC	0.229 ± 0.0369 E-score
GACACAGC	0.17 ± 0.0393 E-score
AGACCCCA	0.175 ± 0.0169 E-score
TAAACACA	0.214 ± 0.0172 E-score
CCGCCGTA	0.164 ± 0.00253 E-score
TACTCCAA	0.198 ± 0.0212 E-score
CACCAACA	0.377 ± 0.0268 E-score
CGGAGTGA	0.216 ± 0.008 E-score
CCATGGGA	0.153 ± 0.052 E-score
CCGGGTTC	0.22 ± 0.0235 E-score
CCGTGTAC	0.4382 ± 0.00199 E-score
AAGACGTG	0.166 ± 0.073 E-score
ACACTCCC	0.404 ± 0.00738 E-score
ACACCCCA	0.4705 ± 0.00327 E-score
AATATACA	0.18 ± 0.0323 E-score
CCCGGCCC	0.167 ± 0.00402 E-score
CACCGAAC	0.335 ± 0.0128 E-score
AAGCGTGT	0.378 ± 0.00665 E-score
AAGGTGTC	0.4706 ± 0.00267 E-score
ACCCCCAC	0.282 ± 0.0258 E-score

Sequence	binding signal
CCTTTACA	0.242 ± 0.0698 E-score
GAGCACAC	0.262 ± 0.0319 E-score
AACGCCGT	0.159 ± 0.0311 E-score
CACCCTTC	0.31 ± 0.0119 E-score
GTCCGACA	0.217 ± 0.042 E-score
GGGGAGTA	0.256 ± 0.0126 E-score
AGTGCACC	0.28 ± 0.00682 E-score
ATACGACA	0.18 ± 0.0318 E-score
ACTAGCAC	0.194 ± 0.00984 E-score
ATCGACCC	0.163 ± 0.0642 E-score
ACCCGCCT	0.206 ± 0.00671 E-score
TGTCGGAA	0.233 ± 0.0472 E-score
ACCCTTTC	0.194 ± 0.0513 E-score
GACACCCC	0.487 ± 0.00971 E-score
CACGCGTA	0.184 ± 0.0106 E-score
CACACATG	0.165 ± 0.0245 E-score
ATGGTACA	0.18 ± 0.0214 E-score
ATAGGTGC	0.193 ± 0.00788 E-score
ACACCTGG	0.448 ± 0.00897 E-score
CTCGACAC	0.419 ± 0.0214 E-score
CACGAAGA	0.183 ± 0.0282 E-score
GCGGTCGA	0.152 ± 0.00747 E-score

Sequence	binding signal
GATCCCTA	0.24 ± 0.0333 E-score
ACTGACAA	0.153 ± 0.0151 E-score
GACGCCGA	0.174 ± 0.0331 E-score
GTGTTCGA	0.409 ± 0.0112 E-score
ACTTGGTG	0.2882 ± 0.00137 E-score
CCCACCCA	0.204 ± 0.0309 E-score
ACCCCGCT	0.209 ± 0.0248 E-score
CGATCACG	0.173 ± 0.0459 E-score
CACACTCG	0.3527 ± 0.00165 E-score
ATGCGACA	0.198 ± 0.03 E-score
CACCAGGC	0.336 ± 0.016 E-score
TATGGACA	0.167 ± 0.0099 E-score
GGCGGGTA	0.214 ± 0.0165 E-score
CGCGATAC	0.254 ± 0.0107 E-score
ACAGGGTG	0.222 ± 0.00416 E-score
GGCGACAC	0.44 ± 0.0183 E-score
AGGGGGTC	0.271 ± 0.0446 E-score
ACACGGCG	0.359 ± 0.00453 E-score
CACGGTGG	0.26 ± 0.0142 E-score
CCCTACAC	0.424 ± 0.00443 E-score
ACCCCTCA	0.289 ± 0.021 E-score
CACCAAGG	0.265 ± 0.0125 E-score

Sequence	binding signal
CGTATACA	0.241 ± 0.0194 E-score
AAAACACG	0.321 ± 0.0302 E-score
TAGCTACA	0.209 ± 0.0332 E-score
ACACCTTG	0.44 ± 0.00935 E-score
ACCCCCAG	0.23 ± 0.0356 E-score
CACCACAG	0.322 ± 0.0259 E-score
CGTGTTCC	0.34 ± 0.0151 E-score
GCTGTGTA	0.223 ± 0.0192 E-score
ACACCCCT	0.4748 ± 0.00334 E-score
GACCTCAC	0.161 ± 0.0365 E-score
GCGTATAC	0.158 ± 0.00385 E-score
CCGACCAG	0.161 ± 0.0337 E-score
CACTCGAG	0.172 ± 0.0369 E-score
CGTGTCAA	0.409 ± 0.00885 E-score
CCCATGGA	0.189 ± 0.033 E-score
CATGTACA	0.167 ± 0.0144 E-score
CTACACCC	0.4824 ± 0.00332 E-score
GGGTATGA	0.186 ± 0.0167 E-score
ACCCCACC	0.327 ± 0.05 E-score
GGATACCC	0.403 ± 0.00919 E-score
